From PubChem
WRN helicase inh: inhibitors of human WRN helicase | Q14191 | WRN helicase unwinding, fluorescent forked duplex, kinetic | Potency, µM (series often up to 114 µM), inactives show top-dose activity change, negative = inhibition, most hits filed as inhibitors | 360,000 compounds, 0.46% hits | AID 651768; also: potency is read from the fitted curve at half-maximal effect; % is scaled to controls: 0 for no effect and ±100 for the full control effect; nearly all actives have a fitted effect of over 55% in size
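Kinetic red-fluorescence monitoring (525/598 nm) tracks WRN helicase activity after 100 nM fluorophore-quencher forked duplex and 2 mM ATP are added to 20 nM enzyme pretreated 15 min at room temperature with compound.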
Pol kappa inh-1: blocks human DNA polymerase kappa activity | purified Pol kappa, fluorescent DNA synthesis assay, 10 min | Potency, µM (top dose mostly 107 µM), for the others: at the highest dose activity, negative = inhibition, actives largely listed as inhibitors | 400,000 compounds, 0.53% hits | AID 588579; also: potency is read from the fitted curve at half-maximal effect; % is scaled to controls: 0 for no effect and ±100 for the full control effect
Target sequence (Q9UBT6 whole entry, looked up): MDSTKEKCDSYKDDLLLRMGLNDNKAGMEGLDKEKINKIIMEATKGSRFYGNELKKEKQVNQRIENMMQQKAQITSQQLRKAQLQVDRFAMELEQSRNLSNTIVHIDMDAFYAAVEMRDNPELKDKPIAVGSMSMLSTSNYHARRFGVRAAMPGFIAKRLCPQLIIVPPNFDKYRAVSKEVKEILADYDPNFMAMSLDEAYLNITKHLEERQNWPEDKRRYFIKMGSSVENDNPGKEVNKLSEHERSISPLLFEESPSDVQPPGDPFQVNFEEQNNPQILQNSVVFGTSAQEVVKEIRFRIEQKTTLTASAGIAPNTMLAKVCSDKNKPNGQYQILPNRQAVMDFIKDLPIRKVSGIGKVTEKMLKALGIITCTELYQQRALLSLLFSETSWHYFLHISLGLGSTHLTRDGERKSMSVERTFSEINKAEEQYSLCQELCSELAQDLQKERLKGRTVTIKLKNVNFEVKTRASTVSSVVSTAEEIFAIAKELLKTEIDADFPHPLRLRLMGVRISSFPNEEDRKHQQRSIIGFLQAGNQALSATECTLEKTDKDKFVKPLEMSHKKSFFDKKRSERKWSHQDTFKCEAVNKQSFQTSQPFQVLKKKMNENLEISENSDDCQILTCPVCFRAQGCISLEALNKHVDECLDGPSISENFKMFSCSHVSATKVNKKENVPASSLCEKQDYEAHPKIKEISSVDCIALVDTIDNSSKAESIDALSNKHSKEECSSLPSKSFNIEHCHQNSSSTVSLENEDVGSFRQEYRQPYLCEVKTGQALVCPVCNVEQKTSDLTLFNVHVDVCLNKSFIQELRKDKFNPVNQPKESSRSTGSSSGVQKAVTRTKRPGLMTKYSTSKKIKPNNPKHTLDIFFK
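10 nM Pol kappa was preincubated with compounds for 15 min at room temperature. Reaction started with 50 nM (final) substrate. Fluorescence read kinetically at 0 and 10 min.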
POLB inh: inhibitors of human DNA polymerase beta. P06746. Pol beta primer extension/strand displacement, fluorescence kinetic. Potency, µM (doses to about 114 µM), inactives show at the highest dose activity change, negative = inhibition, usual class: inhibitors. 340,000 compounds, 1.3% hits; also: potency is read from the fitted curve at half-maximal effect; % is scaled to controls: 0 for no effect and ±100 for the full control effect
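Kinetic readout of DNA synthesis with strand displacement by Pol beta. Compound and 10 nM enzyme sit 15 min at room temperature; 50 nM substrate starts the reaction, read immediately and at 10 min.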
Pol iota inh: blocks human DNA polymerase iota activity; Q9UNA4; AID 588590; 390,000 compounds, 1% hits; Pol iota fluorescent replication assay, 10 min; Potency, µM (top dose mostly 115 µM), inactives show top-dose activity, negative = inhibition, usual class: inhibitors; also: potency is read from the fitted curve at half-maximal effect
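Pol iota at 10 nM preincubated 15 min with compounds at room temperature; reaction started with fluorescent substrate, 50 nM final. Fluorescence read kinetically at 0 and 10 min; buffer-only wells as negative control.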
PI5P4K alpha inh: blocks human PI5P4K alpha kinase activity | P48426 | PI5P4Kalpha enzyme, ADP-Glo luminescence, 60 min; hits give low values | max response, % | 330,000 compounds, 1.2% hits | AID 652105; active = max response of -50% or lower; inconclusive = between -30% and -50%; inactive = -30% or higher; also: value at the top dose of about 77 µM; % is scaled to controls: 0 for no effect and ±100 for the full control effect
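Human PI5P4Kalpha with substrate in 0.038 M HEPES pH 7.4, 0.28 mM EGTA, 0.1% CHAPS, 5% DMSO; reaction started with 5 microM ATP (final), 60 min at room temperature. ADP formed read by ADP-Glo luminescence.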
Pol eta inh-1: DNA polymerase eta (human) inhibition; Potency, µM (titrated, usually from 114 µM), for inactives: top-dose activity change, negative = inhibition, actives largely listed as inhibitors; 390,000 compounds, 1.2% hits; recombinant Pol eta, fluorescent DNA replication assay; Q9Y253; also: potency is read from the fitted curve at half-maximal effect; % is scaled to controls: 0 for no effect and ±100 for the full control effect
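Pol eta (10 nM) was preincubated with compounds for 15 min at room temperature, after which fluorescent replication substrate (50 nM final) was added to start the reaction. Fluorescence was read kinetically at 0 and 10 min.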
GALK inh confirm: confirmation of human galactokinase (GALK) inhibitors; Potency, µM (titrated, usually from 115 µM), for the others: at the highest dose activity, negative = inhibition, hits mostly inhibitors; purified GALK, Kinase-Glo ATP depletion luminescence; 150 compounds, 70% hits; shares compounds with Pol eta inh-1
GALK redox cs: counter-screen for GALK inhibitors: redox cycling H2O2 generation | shares compounds with Pol eta inh-1 | Phenol red-HRP H2O2 redox cycling, absorbance 600 nm | 150 compounds, 40% hits | Potency, µM (titrated, usually from 115 µM), for inactives: at the top dose activity change, negative = H2O2 signal, most hits filed as inhibitors | AID 2035
HEK293 tox: counter-screen for GALK inhibitors: HEK293 cell cytotoxicity | AID 2547 | shares compounds with Pol eta inh-1 | Potency, µM (highest dose often 46.1 µM), for inactives: at the highest dose activity change, negative = cytotoxicity, most hits filed as inhibitors | 170 compounds, 10% hits | HEK-293 viability, ATP luminescence (CellTiter-Glo), 24/48 h; also: potency is read from the fitted curve at half-maximal effect; % is scaled to controls: 0 for no effect and ±100 for the full control effect
Pol kappa inh-2: Pol kappa (human) inhibition, cherry-pick confirmation | 920 compounds, 76% hits | Potency, µM, actives largely listed as inhibitors | shares compounds with Pol eta inh-1 | purified Pol-kappa, fluorescent strand-displacement substrate; also: potency is read from the fitted curve at half-maximal effect
Pol eta inh-2: confirmation of human DNA polymerase eta inhibitors; Pol eta primer extension, TAMRA/BHQ fluorescence, 10 min; Potency, µM, hits mostly inhibitors; 2,600 compounds, 64% hits; shares compounds with Pol eta inh-1; AID 720502; also: potency is read from the fitted curve at half-maximal effect
Active calls of the source: *; ? = inconclusive; . = no result shown; [ ] = another dose, or the depositor's remark. An excerpt weighted towards active compounds, which were near 2.8% of everything screened. Unless noted, calls follow the shape of the dose curve; as a rule, active = well fitted curve in the direction sought with a large enough effect; inconclusive = small, poorly fitted or top-dose-only effect, or another doubt; inactive = no such curve, though single readings can be large; an effect the other way counts as inactive or inconclusive.

SMILES	WRN helicase inh	Pol kappa inh-1	POLB inh	Pol iota inh	PI5P4K alpha inh	Pol eta inh-1	Pol eta inh-2	others
O=C(COc1ccccc1Cl)OCc1cc(=O)n2nc(C3CC3)sc2n1	.	2.1%	32.2%	7.5%	.	1.9%	.
COc1ccccc1NC(=S)NC(=O)/C=C/c1ccco1	?	?	44.7µM*	?	?	20µM*	?
Cc1cc2c(=O)n(Cc3ccco3)c(SCC(=O)NCc3ccco3)nc2s1	-27.2%	?	?	35.5µM*	.	?	?
O=C(O)c1cccc(Cn2c(Cl)c(/C=N/Nc3ccccc3)sc2=O)c1	-14.7%[11.6 µM]	?	-3.9%	?	-63.8*	44.7µM*	?
COC(=O)C1=C(O)/C(=C\c2ccc(CNS(=O)(=O)c3ccc(Cl)cc3)o2)N=C1C	?	79.4µM*	25.1µM*	?	-20.7	?	?
CCOc1ccc(CNC(=O)c2ccc3c(c2)nc2n3CCC(C)C2)cc1OC (stereo not given)	.	-4.9%[60.1 µM]	0.0%	-4.9%	.	-3.3%	.
COc1cc(CC(=O)OCC(=O)NCc2ccco2)cc(OC)c1OC	-4.7%[11.6 µM]	-26.2%	.	?	0.4	50.1µM*	?
O=c1[nH]c(/C=C/c2ccc(Cl)cc2Cl)c([N+](=O)[O-])c(=O)[nH]1	-32.5%	-13.6%	31.6µM*	50.1µM*	-77.9*	20µM*	75.7*
Cc1ccc(NC(=O)CCc2nc3sc4c(c3c(=O)[nH]2)CCCC4)c(Br)c1	?	?	.	39.8µM*	-65.8*	25.1µM*	84.9*
CC(=O)O[C@@H]1[C@H]2[C@@H](C[C@@H](C)[C@@H]3C=CC(=O)[C@@]13C)OC(=O)[C@@H]2C	-2.6%	6.4%	1.3%	-24.1%	4.2	6.1%	.
Cc1ccc(N2C(=O)c3ccc(C(=O)O)cc3C2=O)cc1C	5.7%	-10.9%	-0.2%	15.8%	.	-18.1%	.
COc1ccc(NC(=O)N/C=C/c2ccco2)cc1	-7.0%[11.6 µM]	?	25.1µM*	?	-15.0	44.7µM*	?
COc1ccccc1C(=O)Nc1nc2nc(C)c(Cc3ccccc3)c(=O)n2[nH]1	.	-22.8%	-10.7%	18.3%	.	?	75.7*
COc1ccc(CCNC(=O)CCc2c(C)c3cc4c(C)c(C)oc4cc3oc2=O)cc1	.	2.6%	21.4%	?	.	-14.8%	.
COc1ccc(N=C2S/C(=C\c3ccc(OC(C)C(=O)O)c(OC)c3)C(=O)N2CCc2c[nH]c3ccccc23)cc1 (stereo not given)	-12.0%	?	35.5µM*	?	-53.7*	31.6µM*	.	GALK inh confirm=42.1µM*;GALK redox cs=-4.8%;HEK293 tox=10.4%
O=C(NC1CCCC1)c1cnn2c1NC(=C1CC1)C=C2C(F)F	.	-13.9%	.	-15.1%	.	.	.
CCN(CC)c1ccc(C(=O)NCc2nc3cccnc3n2Cc2ccc(C)cc2)cc1	.	-3.8%[60.1 µM]	-13.7%	12.3%	.	-32.2%	.
O=C(CCS(=O)(=O)c1ccc2c(c1)NC(=O)CS2)NCCc1ccccc1	-2.0%	-18.9%	10.9%	-1.7%	-0.9	-3.4%	.
O=C(N/N=C/c1cc(Cl)cc([N+](=O)[O-])c1O)C1CC1	1.5%	6.1%	?	?	-25.6	2.6%	.
CC(=O)Nc1ccc(OCc2cccc(-c3nc4ccccc4c(=O)n3Cc3ccco3)c2)cc1	.	.	.	.	.	.	?
O=C(CCC1N=C2c3ccccc3N=C(SCC(=O)NCc3ccco3)N2C1=O)NCc1ccco1 (stereo not given)	?	?	31.6µM*	12.6µM*	-17.3	?	?
CCOC(=O)Cn1c(=O)n(CC2CCCO2)c2nc(-c3ccccc3F)nc(C(N)=O)c21 (stereo not given)	.	-11.3%[60.1 µM]	7.9%	36.9%	.	-13.2%	.
COc1cc(O)cc2cc3c(c(O)c12)C(=O)CC(C)(O)O3 (stereo not given)	-7.0%[11.6 µM]	?	50.1µM*	?	?	44.7µM*	?
N#CCCSCc1ccc2oc(C(=O)O)cc2c1	-7.8%	-4.9%	-1.3%	4.4%	.	-1.4%	.
CN(C)c1ccc(/C=C/c2cc3ccccc3c[n+]2C)cc1	.	-38.3%	.	?	.	.	.
SMILES	WRN helicase inh	Pol kappa inh-1	POLB inh	Pol iota inh	PI5P4K alpha inh	Pol eta inh-1	Pol eta inh-2	others
COP(=O)(OC)c1ccc(NCc2cc(O)ccc2O)cc1	56.2µM*	?	.	10µM*	-23.5	10µM*	47.8*
O=C(NCCCO)c1ccc2nc(-c3ccco3)c(-c3ccco3)nc2c1	?	28.2µM*	28.2µM*	10µM*	-24.9	7.94µM*	19*	Pol kappa inh-2=18.9*
CCCN(CCc1cccs1)[C@H]1CCc2c(O)cccc2C1	.	-3.6%[19.4 µM]	.	.	.	.	.
CN(C)c1ccc(/C=C2/CCc3ccccc32)cc1	.	-12.8%	.	8.9%	.	.	.
Cc1c(Cl)cnn1CC(=O)NC1C(=O)N2C(C(=O)O)=C(CSc3nnnn3C)CSC12 (stereo not given)	-11.7%[11.6 µM]	?	20µM*	?	-3.9	22.4µM*	42.6*
O=C1CC2(CCCC2)CC(=O)N1CCCCNC[C@H]1COc2ccccc2O1	.	-7.8%[19.4 µM]	.	.	.	.	.
COc1cc(NC(=O)CNC(=O)Cn2c(C)cc3ccccc3c2=O)cc(OC)c1OC	4.7%	1.9%	0.3%	7.2%	-2.4	-13.5%	.
O=C(CN1C(=O)COc2ccc(S(=O)(=O)N3CCOCC3)cc21)N1CCN(c2ccccc2)CC1	.	-6.5%	5.1%	27.2%	.	-13.8%	.
